Screens (PubChem BioAssay)
Pf growth 48h = P. falciparum growth inhibition at 48 hours (one generation) | Potency, µM (highest dose often 28.7 µM), without a hit: at the highest dose activity change, negative = inhibition, most hits filed as inhibitors | P. falciparum luciferase growth in erythrocytes, 48 h | AID 504832 | 310,000 compounds, 5.9% hits; also: potency is read from the fitted curve at half-maximal effect; % is scaled to controls: 0 for no effect and ±100 for the full control effect
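In quantitative HTS format, infected erythrocytes bearing luciferase-reporter parasites were treated for a single generation at 37 C. Luminescence after adding detection reagent served as the growth measure.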
HCV inhibitor = blocks hepatitis C virus. AID 651820. Huh7.5.1 HCVcc-Cre infection, luciferase reporter, 44 h. Potency, µM (highest dose often 41.8 µM), for inactives: at the top dose activity change, negative = inhibition, actives largely listed as inhibitors. 340,000 compounds, 3.4% hits; also: potency is read from the fitted curve at half-maximal effect; % is scaled to controls: 0 for no effect and ±100 for the full control effect
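Seed cells (1,000/well) for 4 h; treat with compound and infect with HCVcc-Cre, moi about 0.5. Incubate 44 h, then detect luciferase activity.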
Pf growth 96h = inhibits malaria parasite growth, 96 h. P. falciparum luciferase reporter growth, 96 h. 320,000 compounds, 6.9% hits. Potency, µM (series often up to 28.7 µM), without a hit: at the highest dose activity change, negative = inhibition, actives largely listed as inhibitors. AID 504834; also: potency is read from the fitted curve at half-maximal effect; % is scaled to controls: 0 for no effect and ±100 for the full control effect
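Two-generation exposure (96 h) targets delayed-death phenotype. Reporter parasites carrying integrated firefly luciferase, in red cells at 2% hematocrit and 0.05% parasitemia final, kept at 37 C, 5% CO2; luminescence loss indicates inhibition.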
SARS PLpro yeast = SARS-CoV PLP inhibition in yeast. S. cerevisiae expressing SARS-CoV PLpro, growth rescue. Potency, µM (top dose mostly 32.9 µM), inactives show at the top dose activity, positive = growth rescue, hits mostly activators. 330,000 compounds, 0.19% hits; calls by dose curve; also: potency is read from the fitted curve at half-maximal effect; 0% is about no effect; nearly all actives have a fitted effect of over 55% in size
Sm TGR block = inhibitors of Schistosoma mansoni thioredoxin glutathione reductase | 360,000 compounds, 3% hits | Potency, µM (top dose mostly 114 µM), inactives show top-dose activity change, negative = inhibition, actives largely listed as inhibitors | purified TGR, DTNB reduction, TNB absorbance 405 nm | Q962Y6; also: potency is read from the fitted curve at half-maximal effect; % is scaled to controls: 0 for no effect and ±100 for the full control effect; nearly all actives have a fitted effect of over 60% in size
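Kinetic colorimetric format: TGR-catalysed, NADPH-driven DTNB reduction monitored via TNB absorbance. Enzyme dispensed at 20 nM; compound exposure 15 min at room temperature before reaction start.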
HCMV antiviral = blocks human cytomegalovirus replication. HFF cells, HCMV-luciferase reporter, 72 h; stronger effect = lower value. AID 1259415. 410,000 compounds, 4.5% hits. activity change, negative = inhibition, % at 57.5 µM; in the data active = activity change below about -60%; inconclusive = no clear call, values can overlap the other calls; inactive = above about -39%; also: % is scaled to controls: 0 for no effect and ±100 for the full control effect
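Compounds were evaluated in HFFs infected with an HCMV luciferase reporter virus (MOI 1 PFU/cell). Luciferase in lysates collected 72 h post infection served as the replication measure.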
* = called active by the depositor; ? = inconclusive; nt = no result shown; ! = not active in a repeat; [ ] = another dose, or the depositor's remark. Sampled rows, rich in hits. Any-hit rate of the full collection: about 15%. Unless noted, calls follow the shape of the dose curve; as a rule, active = well fitted curve in the direction sought with a large enough effect; inconclusive = small, poorly fitted or top-dose-only effect, or another doubt; inactive = no such curve, though single readings can be large; an effect the other way counts as inactive or inconclusive.

SMILES	Pf growth 48h	HCV inhibitor	Pf growth 96h	SARS PLpro yeast	Sm TGR block	HCMV antiviral
COc1cc(C)ccc1OCCSc1nc2ccc(NC(=O)c3cccs3)cc2s1	nt	nt	nt	nt	4.3%	-37.2
N/C(Cc1ccc(Cl)cc1)=N\OC(=O)c1ccc2ccccc2c1	?	31.6µM*	10.4µM*	-23.4%	2.0%	9.5
COc1ccc(CC(N)c2csc(Nc3ccc(C(=O)c4ccccc4)cc3)n2)cc1 (centres undefined)	nt	nt	nt	nt	nt	-3.8
COc1ccc(-c2cc(=O)[nH]c(=S)[nH]2)cc1	1.0%	20.0%	?	-1.7%	nt	24.8
CC(C)(C)c1ccc(-c2nc3[nH]c(=O)cc(NC(=O)c4ccco4)n3n2)cc1	10.4µM*	25.0%	4.15µM*	-2.2%	-4.0%	19.9
N#C/C(=C\c1ccc(OCc2cccc(C(=O)O)c2)cc1)C(=O)NCc1ccco1	185.5%	2.4%	319.0%	-1.5%	0.0%	47.3
CC(=O)N[C@@H](CS)C(=O)O	6.5%	10µM*!	-5.1%	0.6%	1.0%	57.0
CC(=O)Nc1cccc(NC(=O)Nc2cccc(F)c2)c1	33.4%	-6.9%	15.9%	-0.7%	11.4%	1.1
O=C(Nc1nc2ccccc2s1)c1ccc(N2CCCCC2)c([N+](=O)[O-])c1	48.3%	?	?	?	-14.0%	-71.5*
COc1ccc(-c2cc(C)no2)cc1S(=O)(=O)N1CCOc2ccccc21	?	2.8%	4.8%	17.8%	-17.4%	19.1
O=C(NCc1ccccc1)C1CCN(S(=O)(=O)c2cc([N+](=O)[O-])ccc2Cl)CC1	-23.9%	-9.2%	42.5%	-3.7%	-7.7%	-2.0
CCCCOc1ccc(-c2nnn(CC(=O)NCCc3c[nH]c4ccccc34)n2)cc1	?	?	36.6%	-0.8%	0.3%	60.5
CCc1ccc2[nH]c(=O)c(CN(CCCN3CCOCC3)C(=O)Nc3cccc(Cl)c3)cc2c1	5.22µM*	10µM*	nt	1.8%	-33.5%	-14.1
CCN(CC)c1ccc(NC(=O)CNCc2ccccc2Cl)c(C)c1	2.4%[0.00184 µM]	-29.1%	?	0.6%	-18.5%	-102.6*
O=C1c2[nH]nc(-c3ccccc3)c2C(c2ccccc2)N1c1cccc(C(F)(F)F)c1 (centres undefined)	nt	nt	nt	nt	9.9%	-108.1*
Cc1ccc(NC(=O)N(Cc2ccc3c(c2)OCO3)C2CCN(Cc3ccccc3)CC2)cc1Cl	nt	nt	nt	nt	8.2%	-70.7*
COc1ccc2c(c1)CC(N1CCN(C)CC1)c1cc(OC)ccc1S2 (centres undefined)	nt	?	nt	nt	nt	-64.3*
OC(COCC1CC=CCC1)Cn1cnc2ccccc21 (centres undefined)	nt	-6.9%	?	2.7%	4.6%	-22.9
Cc1ccc(-c2csc3ncn(-n4c(C)ccc4C)c(=O)c23)o1	13.1µM*	-21.4%	0.738µM*	-18.5%	6.31µM*	28.5
CC(C)OCCCNC(=S)NNC(=O)C(c1ccccc1)c1ccccc1	-9.9%	1.7%	?	0.1%	-5.4%	4.3
Cc1ccc(CNC(=O)CN(C)C2=NS(=O)(=O)c3ccccc32)cc1	-3.0%	?	47.6%	-4.7%	-2.5%	-39.6
Cc1cc2cc(C(c3nnnn3Cc3ccco3)N3CCc4ccccc43)c(=O)[nH]c2cc1C (centres undefined)	0.0%	?	?	?	?	-21.6
Cc1cc(NCCCN2CCOCC2)n2ncc(-c3ccc(Cl)cc3)c2n1	39.2%	12.6µM*	22.2%	5.8%	7.2%	55.4
CN(C)c1nc(N)nc(/C(C#N)=C/C2CC3C=CC2C3)n1 (centres undefined)	?	3.8%	-0.6%	-2.2%	39.8µM*	47.5
